# Reference: the supplement of paper PMC10037445
# Values joined by “and” are separate entries in the source; they are usually repeats but may differ in a detail not shown here. Identical values can stand only once. In all, about 2,900 compounds were measured (“NF-kB SEAP reporter activity, fold change vs agonist alone”: median about 0.99, highest 2% from about 2.6 on). Only a selection was taken, and the highest values are over-represented in it overall.
# How the values were obtained:
# RAW-Dual [1] = assay: NF-kB SEAP reporter activity, fold change vs agonist alone; cytotoxicity flag (confluency mask): not cytotoxic; higher = enhanced NF-kB activity
# Method in brief: (§1)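 Supernatant from RAW-Dual macrophages was read after 20 hours for IRF by QuantiLuc luminescence and for NF-κB by QuantiBlue absorbance at 620 nm. The cells (50,000 cells/well in DMEM, 384-well plates, 37 °C, 5% CO2) had received 50 nL of library stock by pin tool and, 1 h later, a PRR agonist. Reporter activity is expressed relative to agonist-alone wells as fold change, and wells were flagged cytotoxic if IncuCyte confluency was under 70% of agonist controls in both mask sets.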
# RAW-Dual [2] = assay: NF-kB SEAP reporter activity, fold change vs agonist alone; higher = enhanced NF-kB activity
# Method in brief: as §1
# RAW-Dual [3] = assay: NF-kB SEAP reporter activity, fold change vs agonist alone; cytotoxicity flag (confluency mask): cytotoxic (confluency <70% of control); higher = enhanced NF-kB activity
# Method in brief: as §1
# [4] = agonist: ODN 1826 (TLR9) 0.5 ug/mL
# [5] = agonist: Pam2CSK4 (TLR2/6) 0.1 ug/mL
# [6] = agonist: Pam3CSK4 (TLR2/1) 0.1 ug/mL
# [7] = library stock concentration (final ~1000-fold dilution): 10 mM, cytotoxicity flag (confluency mask): not cytotoxic, agonist: Imiquimod (TLR7) […]
# [8] = library stock concentration (final ~1000-fold dilution): 10 mM, cytotoxicity flag (confluency mask): not cytotoxic, agonist: MPLA (TLR4) […]
# [9] = library stock concentration (final ~1000-fold dilution): 10 mM, cytotoxicity flag (confluency mask): cytotoxic (confluency <70% of control), agonist: Imiquimod (TLR7) […]
# [10] = library stock concentration (final ~1000-fold dilution): 10 mM, cytotoxicity flag (confluency mask): cytotoxic (confluency <70% of control), agonist: MPLA (TLR4) […]
# [11] = library stock concentration (final ~1000-fold dilution): 1 mM, cytotoxicity flag (confluency mask): not cytotoxic, agonist: Imiquimod (TLR7) […]
# [12] = library stock concentration (final ~1000-fold dilution): 1 mM, cytotoxicity flag (confluency mask): not cytotoxic, agonist: MPLA (TLR4) […]
structure (smiles),measurement,setting,value
CC(=O)OC12COC1CC(O)C1(C)C(=O)C(O)C3=C(C)C(OC(=O)C(O)C(NC(=O)OC(C)(C)C)c4ccccc4)CC(O)(C(OC(=O)c4ccccc4)C21)C3(C)C (stereo not given) (library stock concentration (final ~1000-fold dilution): 10 mM),NF-kB SEAP reporter activity,RAW-Dual [1]; agonist: LPS (TLR4) 0.1 ug/mL,1.2
same,NF-kB SEAP reporter activity,RAW-Dual [1]; [4],0.995
same,NF-kB SEAP reporter activity,RAW-Dual [1]; [5],1.02
same,NF-kB SEAP reporter activity,RAW-Dual [1]; [6],0.841
CC(C(O)c1ccc(O)cc1)N1CCC(Cc2ccccc2)CC1.CC(C(O)c1ccc(O)cc1)N1CCC(Cc2ccccc2)CC1.O=C(O)C(O)C(O)C(=O)O (stereo not given),NF-kB SEAP reporter activity,RAW-Dual [2]; [7],1.14
same,NF-kB SEAP reporter activity,RAW-Dual [2]; [8],0.926
CC(C(O)c1ccc(O)cc1)N1CCC(Cc2ccccc2)CC1.CC(C(O)c1ccc(O)cc1)N1CCC(Cc2ccccc2)CC1.O=C(O)C(O)C(O)C(=O)O (stereo not given) (library stock concentration (final ~1000-fold dilution): 10 mM),NF-kB SEAP reporter activity,RAW-Dual [1]; agonist: LPS (TLR4) 0.1 ug/mL,1.19
same,NF-kB SEAP reporter activity,RAW-Dual [1]; [4],0.64
same,NF-kB SEAP reporter activity,RAW-Dual [1]; [5],1.04
same,NF-kB SEAP reporter activity,RAW-Dual [1]; [6],0.922
Cn1c(=O)cc(N2CCCC(N)C2)n(Cc2ccccc2C#N)c1=O (stereo not given) (library stock concentration (final ~1000-fold dilution): 10 mM),NF-kB SEAP reporter activity,RAW-Dual [1]; agonist: LPS (TLR4) 0.1 ug/mL,1.04 and 1.31
same,NF-kB SEAP reporter activity,RAW-Dual [1]; [4],0.953 and 1.01
same,NF-kB SEAP reporter activity,RAW-Dual [1]; [5],1.16 and 1.1
same,NF-kB SEAP reporter activity,RAW-Dual [1]; [6],0.92 and 1.24
Cn1c(=O)cc(N2CCCC(N)C2)n(Cc2ccccc2C#N)c1=O (stereo not given),NF-kB SEAP reporter activity,RAW-Dual [2]; [7],1.08
O=C(Nc1ccccc1C(=O)NC1CCCCNC1=O)c1cc2ccccc2s1 (stereo not given),NF-kB SEAP reporter activity,RAW-Dual [2]; [7],1.06
same,NF-kB SEAP reporter activity,RAW-Dual [2]; [8],1.16
O=C(Nc1ccccc1C(=O)NC1CCCCNC1=O)c1cc2ccccc2s1 (stereo not given) (library stock concentration (final ~1000-fold dilution): 10 mM),NF-kB SEAP reporter activity,RAW-Dual [1]; agonist: LPS (TLR4) 0.1 ug/mL,2.62
same,NF-kB SEAP reporter activity,RAW-Dual [1]; [4],1.04
same,NF-kB SEAP reporter activity,RAW-Dual [1]; [5],1.1
same,NF-kB SEAP reporter activity,RAW-Dual [1]; [6],1.47
CC12CC(O)C3CC1(OC1OC(CO)C(O)C(O)C1O)C3(COC(=O)c1ccccc1)C(=O)O2 (stereo not given),NF-kB SEAP reporter activity,RAW-Dual [2]; [7],0.925
same,NF-kB SEAP reporter activity,RAW-Dual [2]; [8],1.04
CC12CC(O)C3CC1(OC1OC(CO)C(O)C(O)C1O)C3(COC(=O)c1ccccc1)C(=O)O2 (stereo not given) (library stock concentration (final ~1000-fold dilution): 10 mM),NF-kB SEAP reporter activity,RAW-Dual [1]; agonist: LPS (TLR4) 0.1 ug/mL,1.33
same,NF-kB SEAP reporter activity,RAW-Dual [1]; [4],0.943
same,NF-kB SEAP reporter activity,RAW-Dual [1]; [5],1.11
same,NF-kB SEAP reporter activity,RAW-Dual [1]; [6],1.16
CN(c1ncccc1CNc1nc(Nc2ccc3c(c2)CC(=O)N3)ncc1C(F)(F)F)S(C)(=O)=O.Cl (library stock concentration (final ~1000-fold dilution): 10 mM),NF-kB SEAP reporter activity,RAW-Dual [3]; agonist: LPS (TLR4) 0.1 ug/mL,0.194
same,NF-kB SEAP reporter activity,RAW-Dual [3]; [4],0.29
same,NF-kB SEAP reporter activity,RAW-Dual [3]; [5],0.0618
same,NF-kB SEAP reporter activity,RAW-Dual [3]; [6],0.135
CN(c1ncccc1CNc1nc(Nc2ccc3c(c2)CC(=O)N3)ncc1C(F)(F)F)S(C)(=O)=O.Cl,NF-kB SEAP reporter activity,RAW-Dual [2]; [9],0.169
same,NF-kB SEAP reporter activity,RAW-Dual [2]; [10],0.247
CC1OC(OC2C(CO)OC(OC3C(CO)OC(O)C(O)C3O)C(O)C2O)C(O)C(O)C1NC1C=C(CO)C(O)C(O)C1O (stereo not given),NF-kB SEAP reporter activity,RAW-Dual [2]; [7],0.983
same,NF-kB SEAP reporter activity,RAW-Dual [2]; [8],0.951
CC1OC(OC2C(CO)OC(OC3C(CO)OC(O)C(O)C3O)C(O)C2O)C(O)C(O)C1NC1C=C(CO)C(O)C(O)C1O (stereo not given) (library stock concentration (final ~1000-fold dilution): 10 mM),NF-kB SEAP reporter activity,RAW-Dual [1]; agonist: LPS (TLR4) 0.1 ug/mL,1.19
same,NF-kB SEAP reporter activity,RAW-Dual [1]; [4],1.03
same,NF-kB SEAP reporter activity,RAW-Dual [1]; [5],1.02
same,NF-kB SEAP reporter activity,RAW-Dual [1]; [6],1.06
Nc1nc2cc(-c3ccc4ncc(C(=O)N5CCOCC5)n4c3)ccc2o1 (library stock concentration (final ~1000-fold dilution): 10 mM),NF-kB SEAP reporter activity,RAW-Dual [1]; agonist: LPS (TLR4) 0.1 ug/mL,0.841
same,NF-kB SEAP reporter activity,RAW-Dual [1]; [4],1.02
same,NF-kB SEAP reporter activity,RAW-Dual [1]; [5],0.774
same,NF-kB SEAP reporter activity,RAW-Dual [1]; [6],0.811
CCOC(=O)c1cnc2ccc(-c3cncc(NS(=O)(=O)c4ccccc4)c3)cn12 (library stock concentration (final ~1000-fold dilution): 10 mM),NF-kB SEAP reporter activity,RAW-Dual [3]; agonist: LPS (TLR4) 0.1 ug/mL,7.43
same,NF-kB SEAP reporter activity,RAW-Dual [3]; [4],2.4
same,NF-kB SEAP reporter activity,RAW-Dual [3]; [5],1.68
same,NF-kB SEAP reporter activity,RAW-Dual [3]; [6],3.96
Nc1nc2cc(-c3ccc4ncc(C(=O)N5CCOCC5)n4c3)ccc2o1,NF-kB SEAP reporter activity,RAW-Dual [2]; [7],1.09
same,NF-kB SEAP reporter activity,RAW-Dual [2]; [8],1.09
CCOC(=O)c1cnc2ccc(-c3cncc(NS(=O)(=O)c4ccccc4)c3)cn12,NF-kB SEAP reporter activity,RAW-Dual [2]; [9],1.31
same,NF-kB SEAP reporter activity,RAW-Dual [2]; [10],2.94
Cn1c(-c2ccccc2C(F)(F)F)nnc1C12CCC(c3noc(C4CC(F)(F)C4)n3)(CC1)CC2 (library stock concentration (final ~1000-fold dilution): 10 mM),NF-kB SEAP reporter activity,RAW-Dual [1]; agonist: LPS (TLR4) 0.1 ug/mL,1.22
same,NF-kB SEAP reporter activity,RAW-Dual [1]; [4],0.41
same,NF-kB SEAP reporter activity,RAW-Dual [1]; [5],0.827
same,NF-kB SEAP reporter activity,RAW-Dual [1]; [6],1.16
Cn1c(-c2ccccc2C(F)(F)F)nnc1C12CCC(c3noc(C4CC(F)(F)C4)n3)(CC1)CC2,NF-kB SEAP reporter activity,RAW-Dual [2]; [7],0.868
same,NF-kB SEAP reporter activity,RAW-Dual [2]; [8],1.3
CCCCCCOC(=O)c1cc(=O)c(O)c2c(O)c(O)c(OC)cc2c1,NF-kB SEAP reporter activity,RAW-Dual [2]; [11],1.03
same,NF-kB SEAP reporter activity,RAW-Dual [2]; [12],1.23
CCCCCCOC(=O)c1cc(=O)c(O)c2c(O)c(O)c(OC)cc2c1 (library stock concentration (final ~1000-fold dilution): 1 mM),NF-kB SEAP reporter activity,RAW-Dual [1]; agonist: LPS (TLR4) 0.1 ug/mL,1.14
same,NF-kB SEAP reporter activity,RAW-Dual [1]; [4],0.931
same,NF-kB SEAP reporter activity,RAW-Dual [1]; [5],0.872
same,NF-kB SEAP reporter activity,RAW-Dual [1]; [6],0.85
CCOC(=O)C1=Cc2ccc(C(F)(F)C(F)(F)F)cc2N=C(N)C1,NF-kB SEAP reporter activity,"RAW-Dual [2]; library stock concentration (final ~1000-fold dilution): .1 mM, cytotoxicity flag (confluency mask): not cytotoxic, agonist: Imiquimod (TLR7) […]",0.718
same,NF-kB SEAP reporter activity,"RAW-Dual [2]; library stock concentration (final ~1000-fold dilution): .1 mM, cytotoxicity flag (confluency mask): not cytotoxic, agonist: MPLA (TLR4) […]",1.18
CCCN(CCC)C(=O)C1=Cc2ccc(-c3ccc(C(=O)N4CCCC4)cc3)cc2N=C(N)C1,NF-kB SEAP reporter activity,RAW-Dual [2]; [11],1.22
same,NF-kB SEAP reporter activity,RAW-Dual [2]; [12],1.82
CCOC(=O)C1=Cc2ccc(C(F)(F)C(F)(F)F)cc2N=C(N)C1 (library stock concentration (final ~1000-fold dilution): .1 mM),NF-kB SEAP reporter activity,RAW-Dual [1]; agonist: LPS (TLR4) 0.1 ug/mL,1.34
same,NF-kB SEAP reporter activity,RAW-Dual [1]; [4],1.25
same,NF-kB SEAP reporter activity,RAW-Dual [1]; [5],1.09
same,NF-kB SEAP reporter activity,RAW-Dual [1]; [6],1.17
CCCN(CCC)C(=O)C1=Cc2ccc(-c3ccc(C(=O)N4CCCC4)cc3)cc2N=C(N)C1 (library stock concentration (final ~1000-fold dilution): 1 mM),NF-kB SEAP reporter activity,RAW-Dual [1]; agonist: LPS (TLR4) 0.1 ug/mL,2.58
same,NF-kB SEAP reporter activity,RAW-Dual [1]; [4],1.07
same,NF-kB SEAP reporter activity,RAW-Dual [1]; [5],1.16
same,NF-kB SEAP reporter activity,RAW-Dual [1]; [6],1.26
